Screening data (PubChem)
Most compounds without a hit are left out; they make up all but 2.7% or so of the library.
S2 tox: cell viability loss in ATXN counter-screen; S2 cells (HEK-293 line with an ATXN2-luciferase reporter) viability, CellTiter-Fluor protease fluorescence, 24 h; Potency, µM (doses to about 56.7 µM), hits mostly cytotoxic; actives 0.49% (n = 400,000); note: nearly all actives have a fitted effect of over 40% in size
ATXN2 expr inh: inhibitors of ATXN2 expression | HEK-293 ATXN2-luciferase reporter, luminescence, 24 h | Potency, µM (top dose mostly 57 µM), inactives show at the top dose activity change, negative = inhibition, actives largely listed as inhibitors | actives 0.72% (n = 360,000); note: % is set by controls: 0 for no effect and ±100 for the full control effect; nearly all actives have a fitted effect of over 55% in size
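ATXN2-luciferase reporter cells (luciferase flanked by upstream and downstream ATXN2 gene portions) were treated 24 h at 37 °C with compounds at up to 57 uM. SteadyGlo luminescence gave expression; GF-AFC fluorescence gave viability.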
TGFb SMAD3 inh: blocks TGF-b signaling. Potency, µM (series often up to 46.1 µM), without a hit: at the highest dose activity, negative = inhibition, usual class: inhibitors. actives 1.2% (n = 410,000). HepG2 CAGA-GFP TGF-b/SMAD3 reporter, GFP fluorescence, 18 h; TGF-beta stimulated, 500 pg/mL final; note: % is set by controls: 0 for no effect and ±100 for the full control effect; nearly all actives have a fitted effect of over 65% in size
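GFP signal (ex488/em500-530) from TGF-beta-stimulated HEPG2 CAGA-GFP cells, 500 pg/mL final, 18 h at 37 degrees C in DMEM plus 1% FBS, normalized to unstimulated and DMSO-stimulated controls.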
ALOX12 inh: inhibitors of human 12S-lipoxygenase ALOX12. P18054. purified 12hLO, xylenol orange hydroperoxide absorbance. Potency, µM (titrated, usually from 108 µM), inactives show at the top dose activity change, negative = inhibition, hits mostly inhibitors. actives 1.1% (n = 580,000). AID 1671190; note: % is set by controls: 0 for no effect and ±100 for the full control effect
Target sequence (P18054 whole entry, looked up): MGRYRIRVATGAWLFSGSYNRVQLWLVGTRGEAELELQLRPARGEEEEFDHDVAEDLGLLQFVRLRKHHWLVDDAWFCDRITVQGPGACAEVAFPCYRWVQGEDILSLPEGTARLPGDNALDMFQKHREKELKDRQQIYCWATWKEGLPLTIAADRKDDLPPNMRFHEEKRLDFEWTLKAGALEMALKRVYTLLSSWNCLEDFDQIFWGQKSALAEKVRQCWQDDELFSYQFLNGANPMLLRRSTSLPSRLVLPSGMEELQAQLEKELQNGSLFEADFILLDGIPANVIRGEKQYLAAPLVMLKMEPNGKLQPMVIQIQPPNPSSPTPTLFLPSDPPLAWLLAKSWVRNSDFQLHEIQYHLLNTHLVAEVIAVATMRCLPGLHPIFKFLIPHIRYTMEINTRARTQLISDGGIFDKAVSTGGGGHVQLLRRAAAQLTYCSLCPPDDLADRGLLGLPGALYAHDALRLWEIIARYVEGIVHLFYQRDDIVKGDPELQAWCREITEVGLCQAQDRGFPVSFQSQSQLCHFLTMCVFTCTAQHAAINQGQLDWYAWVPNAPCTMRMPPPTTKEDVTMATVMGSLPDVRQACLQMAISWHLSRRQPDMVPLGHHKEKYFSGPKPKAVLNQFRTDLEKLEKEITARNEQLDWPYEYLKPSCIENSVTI
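Purified human 12hLO (150 nM final) in 25 mM Hepes, 0.01% Triton X-100, pH 7.0 was preincubated 15 min at room temperature with compound. Then 40 uM arachidonic acid was added, 30 min. Hydroperoxide was read by Fe-XO absorbance ratio 573/405 nm.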
HepG2 tox: kills HepG2 cells in TGF-b inhibitor counter-screen; HepG2 CAGA-GFP viability, ATP luminescence, 18 h; Potency, µM (doses to about 46.1 µM), for inactives: at the top dose activity change, negative = cytotoxicity, usual class: cytotoxic; actives 0.76% (n = 410,000)
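HepG2 CAGA-GFP cells (1000/well, DMEM with 1% FBS) received compound, then TGF-beta at 500 pg/mL final, and were incubated 18 hours at 37 degrees C. Viability was read by CellTiter-Glo luminescence. Media-only wells were set as complete cell-killing and DMSO as no toxicity.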
* = called active by the depositor; i = inactive; u = inconclusive; x = no result shown; ! = a repeat was not active; [ ] = remark or other dose. Calls come from the whole dose curve; as a rule, active = well fitted curve in the direction sought with a large enough effect; inconclusive = small, poorly fitted or top-dose-only effect, or another doubt; inactive = no such curve, though single readings can be large; an effect the other way counts as inactive or inconclusive. Potency is the fitted concentration of half-maximal effect.

SMILES	S2 tox	ATXN2 expr inh	TGFb SMAD3 inh	ALOX12 inh	HepG2 tox
Cc1ccc(CS(=O)(=O)c2ncc(Cl)c(C(=O)Nc3nnc(C(C)C)s3)n2)cc1	u	u	13µM*	-6%	11µM*!
CCn1c(N)c(C(=O)NCCCOC)sc1=S	i	4%	6%	40µM*	6%
COc1ccc(NC(=S)NC(NC(=O)c2ccc(Cl)cc2Cl)C(Cl)(Cl)Cl)c([N+](=O)[O-])c1 (configuration not stated)	u	u	11µM*	u	-43%
Cc1ccc2cccc(NC(=O)COc3ccc(Cl)cc3)c2n1	x	x	x	42%	x
CC(C)c1ccc(S(=O)(=O)N2CCN(C(C)C(=O)N3CCCC3)CC2)cc1 (configuration not stated)	i	5%	-7%	-7%	-51%
C[n+]1ccc(/C=C/c2ccc([N+](C)(C)C)cc2)c2ccccc21	x	x	4.5µM*	x	-69%
Cc1nc2ccccc2n1/N=C/c1ccc([N+](=O)[O-])s1	x	21µM*	6.3µM*	4%	-62%
CC(C)c1nc2ccccc2n1CCNC(=O)Cn1nc2c(cc1=O)CCCCC2	x	x	x	46%	x
Cc1ccc(C(=O)c2ccccc2C(=O)OCCOc2ccc(Cl)cc2Cl)cc1	x	x	x	-5%	x
C[N+](C)(CCCCCI)c1ccc(/C=C/c2nc3ccccc3s2)cc1	x	x	8.9µM*	x	-40%
CCCCC(CC)CNC(=O)CCCc1nnc2n(CCC)c(=O)c3sccc3n12 (configuration not stated)	18µM*	-37%	u	-18%	-22%
C=CCNS(=O)(=O)c1cc(C(=O)O)ccc1F	x	x	x	-39%	x
CCN(CC)CCNCc1ccc(Br)cc1OCC(=O)NCc1ccccc1	i	x	0%	-13%	-1%
CNC(=S)/N=C/NOCc1ccc(Cl)cc1Cl	u	-22%[11.3 µM]	14µM*	u	-13%
Nc1nc(N)c2nc(-c3cccc(O)c3)c(-c3cccc(O)c3)nc2n1	x	24µM*	x	-15%[57.4 µM]	x
COc1ccc(S(=O)(=O)CC(=O)c2ccc(F)cc2)cc1	x	x	x	-16%	x
COc1cccc(O)c1CN1CCC(C(=O)Nc2ccc(-c3cccc(C)c3)cc2)CC1	i	u	u	u	13µM*
CCOC(=O)c1cccc(NC(=O)C2CCN(S(=O)(=O)c3cccs3)CC2)c1	i	-18%	-23%	18%	-18%
CC1=C(C(=O)Nc2cccc(C(F)(F)F)c2)C(c2ccc(Cl)cc2)n2ncnc2N1 (configuration not stated)	x	x	x	-7%	x
COc1ccccc1NC(=S)NCc1ccccc1	i	-2%	0%	u	2%
CCOC(=O)c1ccc(Oc2coc3cc(OCc4ccccc4)ccc3c2=O)cc1	x	x	x	-5%	x
Cc1cccc2sc(N(Cc3cccnc3)C(=O)CCOc3ccccc3)nc12	x	x	u	-17%	-31%
O=C1C=C(Nc2cccc3cccnc23)c2ccccc2C1=O	14µM*	-14%[2.22 µM]	5µM*	u	3.5µM*
Cc1cccc(CNc2cc(-c3ccoc3)ncn2)c1	x	x	x	18µM*	x
COc1ccc(NC(=S)NC(=O)c2ccc3c(c2)OCCO3)cc1	i	10%	-13%	7.1µM*	-17%
SMILES	S2 tox	ATXN2 expr inh	TGFb SMAD3 inh	ALOX12 inh	HepG2 tox
COc1ccc(OC)c(NC(=O)CSc2c3c(nc4cc(Cl)ccc24)CCCC3)c1	x	x	10µM*	2%	-46%
CN(CCC#N)c1ccc(C=C(C#N)c2cccc(C(F)(F)F)c2)cc1	i	-20%	-13%	x	-26%
CSc1nnc(NC(=O)c2nc(S(=O)(=O)Cc3cccc(C)c3)ncc2Cl)s1	22µM*	28µM*	u	-4%	-76%
CCCCCCCCCCOC(=O)Cn1c(COc2cccc(C)c2)[n+](C)c2ccccc21	i	-35%	u	u	-93%
O=C(N/N=C\c1ccc(Cl)s1)c1ccc(Cn2cccn2)o1	i	-10%	0%	-11%	0%
CCOc1ccc2c(n1)CCN(C(=O)C1(c3ccccc3)CC1)C2	x	x	x	77%	x
